Test results: PubChem BioAssay
Values without a mark were called inactive. How the calls were made is not given here.

The compounds below were run on Aerobactin synthetase IucA (Klebsiella pneumoniae hvKP1) (assay: IucA enzyme inhibition, primary screen, biochemical, Spectrum library (AID 1346200;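 further: 100% = wells without compound and 0% = wells lacking enzyme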)). Settings: malachite green pyrophosphate, A620, at 8 µM, hits give low values.

In order of falling activity remaining:
1. COC(=O)C[C@H]1C(C)(C)C(=O)[C@@H]2CC3=C(CC[C@]4(C)C3=CC(=O)O[C@H]4c3ccoc3)C1(C)C2=O  121%
2. COc1cc(N)c(Cl)cc1C(=O)NC1CCN(Cc2ccccc2)CC1  119%
3. CC[C@H]1OC(=O)[C@H](C)[C@@H](O[C@H]2C[C@@](C)(OC)[C@@H](O)[C@H](C)O2)[C@H](C)[C@@H](O[C@@H]2O[C@H](C)C[C@H](N(C)C)[C@H]2O)[C@](C)(O)C[C@@H](C)[C@@H]2N[C@@H](COCCOC)O[C@H]([C@H]2C)[C@]1(C)O  117%
4. COc1ccc(C(=O)c2ccccc2)c(O)c1  116%
5. O=C(O)COCCN1CCN(C(c2ccccc2)c2ccc(Cl)cc2)CC1 (stereo unspecified)  116%
6. COc1ccc2c(c1)CCC1C2CCC2(C)C1C[C@@H](O)C2O (stereo partly specified)  114%
7. CN[C@@H]1[C@H](O)[C@H](NC)[C@H]2O[C@@]3(O)C(=O)C[C@@H](C)O[C@H]3O[C@@H]2[C@H]1O  108%
8. COC(=O)C[C@H]1C2(C)CC34OC5(C)O[C@@]6([C@H](OC(C)=O)C(OC(C)=O)[C@]7(C)C(/C(=C(/O)C(C)C)C(=O)O[C@H]7c7ccoc7)[C@@]6(O5)[C@H](OC(C)=O)[C@@]3(O)C2OC(=O)C(C)C)[C@]14C (stereo partly specified)  104%
9. O=C(O)c1cc(O)c2c(c1)C(=O)c1cc(O)cc(O)c1C2=O  99.8%
10. Cc1cc(=O)c2c(O)cc(O)c(C)c2o1  99.3%
11. C/C=C(\C)C(=O)O[C@@H]1c2c(ccc3ccc(=O)oc23)OC(C)(C)[C@@H]1OC(C)=O  87%
